From PubChem BioAssay
The list is not random: actives were taken first. Their share in the collection is about 20%.
Shiga toxin inh – blocks Shiga toxin action in Vero cells; Vero cells, Shiga toxin protein synthesis inhibition reporter; inhibition, % at 38.7 µM; 290,000 tested, 9.2% active; in the data active = inhibition mostly above about 28%, no sharp cut-off; inactive = mostly below about 43%; also: 0% is about no effect
HCMV inh – blocks human cytomegalovirus replication; HFF cells, HCMV-luciferase reporter, 72 h; hits give low values; activity change, negative = inhibition, % at 57.5 µM; 410,000 tested, 4.5% active; AID 1259415; in the data active = activity change below about -60%; inconclusive = no clear call, values can overlap the other calls; inactive = above about -39%; also: % is scaled to controls: 0 for no effect and ±100 for the full control effect
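Luciferase read-out from HCMV-luciferase-infected HFFs (MOI 1 PFU/cell) 72 h post infection at 37C; compounds added after 16 h cell attachment; activity normalized between buffer-only basal and Salinomycin (10uM) inhibitor controls.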
Pf growth 48h – inhibits P. falciparum growth in the first generation, 48 h | AID 504832 | 310,000 tested, 5.9% active | Potency, µM (series often up to 28.7 µM), without a hit: at the highest dose activity change, negative = inhibition, hits mostly inhibitors | P. falciparum luciferase growth in erythrocytes, 48 h; also: potency is read from the fitted curve at half-maximal effect; % is scaled to controls: 0 for no effect and ±100 for the full control effect
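Luciferase-expressing parasites in RBCs, 2% Hct / 0.1% parasitemia final; RPMI 1640 + 0.5% Albumax; 37 C, 5% CO2, one generation; luminescence read-out, lower signal = inhibition.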
Pf growth 96h – P. falciparum growth inhibition at 96 hour, primary screen for plastid delayed-death inhibitors; P. falciparum luciferase reporter growth, 96 h; Potency, µM (doses to about 28.7 µM), for the others: at the highest dose activity change, negative = inhibition, hits mostly inhibitors; 320,000 tested, 6.9% active; also: potency is read from the fitted curve at half-maximal effect; % is scaled to controls: 0 for no effect and ±100 for the full control effect
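Cell-based qHTS: luciferase-tagged P. falciparum in erythrocytes (2% hematocrit, 0.05% parasitemia final) incubated with compounds for 96 hours, 37 C, 5% CO2; luciferase detection reagent then added and luminescence measured.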
Cycloheximide cs – affects cycloheximide protein synthesis inhibition readout, counter-screen; cell reporter, cycloheximide protein synthesis inhibition counterscreen; max response, %; 300,000 tested, 12% active; in the data active = max response mostly above about 13%, no sharp cut-off; inactive = mostly below about 14%; also: read at 38.3 µM for the half of the compounds with a filed dose; 0% is about no effect
* marks the source's active call; other numbers are inactive results; i = inactive; ? = inconclusive; . = no result given. Unless noted, calls follow the shape of the dose curve; as a rule, active = well fitted inhibition curve with a large enough effect; inconclusive = small, poorly fitted or top-dose-only effect, or another doubt; inactive = no such curve, though single readings can be large or run the other way.

SMILES	Shiga toxin inh	HCMV inh	Pf growth 48h	Pf growth 96h	Cycloheximide cs
O=C(O)c1ccc2nc(-c3ccccc3)c(-c3ccccc3)nc2c1	64.9*	71.7	322.2%	?	56.3*
COc1cc(C2C(C#N)=C(N)N(c3cccnc3)C3=C2C(=O)CC(C)(C)C3)ccc1O (stereo unspecified)	-5.4	-15.0	.	?	1.1
Cc1ccc(NC(=S)N2CCN(c3ccccn3)CC2)c(C)c1	-0.3	-30.5	17.9%	?	3.8
CCCS(=O)(=O)N1CCN(c2cc3c(cc2[N+](=O)[O-])n(C)c(=O)n3C)CC1	-9.0	-10.9	-0.4%	0.7%	-1.7
CC(=O)c1cccc(NC(=O)c2sc(-n3nc(C)c(CCC(C)C)c3C)nc2C)c1	.	-25.4	.	.	.
CCCC1(c2ccccc2)NC(=O)N(CC(=O)Nc2cc(S(=O)(=O)N3CCOCC3)ccc2Cl)C1=O (stereo unspecified)	39.2	-6.2	-24.3%	13.1µM*	-1.4
C[C@@H]1CC[C@]2(C(=O)O)CC[C@]3(C)C(=CCC4[C@@]5(C)C[C@@H](O)[C@H](O)[C@@](C)(CO)C5CC[C@]43C)C2[C@H]1C (stereo partly specified)	-10.1	.	.	.	-1.0
CNC(=O)COc1ccc2oc3c(c2c1)CCCC3	19.0	-6.8	17.4%	24.3%	9.2
CC(Cl)C(=O)c1ccc2c(c1)CCN2C(=O)C1CC1 (stereo unspecified)	44.1	?	-25.1%	?	20.8*
COc1ccc(NC(=S)N2CCC3CC2c2c(Cl)cccc23)c(OC)c1 (stereo unspecified)	.	-24.3	.	.	.
Cn1nccc1C(=O)N1CCCC(C(=O)c2ccc(C(F)(F)F)cc2)C1 (stereo unspecified)	15.1	-24.2	28.3%	14.7µM*	7.2
O=C(Nc1cc(C(F)(F)F)ccc1F)C1CCCCC1	26.7	-106.1*	.	-29.6%	-0.8
COc1ccc(Cc2nnc(NC(=O)c3ccccc3C)s2)cc1	5.2	-17.2	33.9%	2.08µM*	10.1
O=C(CCCOc1ccccc1)N1CCN(S(=O)(=O)c2ccc(Cl)cc2)CC1	.	-16.6	11.7µM*	8.7%	.
CCOC(=O)c1ccc(N2CCN(C(=O)c3ccccc3)CC2)c(NC(=O)c2ccco2)c1	-3.4	-22.1	?	-18.2%	-3.2
CC(C)(C)c1ccc(OC(=O)c2ccc3nsnc3c2)cc1	17.4	-21.8	.	?	-5.0
O=C(c1ccco1)N1CCN(c2ncccn2)CC1	7.2	49.9	.	-10.5%	6.3
Cn1c2c(c(=O)n(C)c1=O)C(c1cc3c(cc1Br)OCO3)CC(=O)N2 (stereo unspecified)	4.4	17.3	21.3%	9.28µM*	2.7
Cc1cc(/C=C2\SC(=S)N(C)C2=O)c(C)n1-c1cccc(O)c1	107.5*	-92.0*	-30.7%	1.5%	58.8*
CCCCOC(=O)c1ccc(NC(=O)c2cnccn2)cc1	10.4	-7.6	26.2%	-4.1%	17.9
CN(Cc1cnccn1)Cc1ccccc1OCC(O)CN1CCc2ccccc2C1 (stereo unspecified)	47.5	-20.8	11.7µM*	14.2%	1.3
CC(C)(C)c1ccc(OCC(O)CN2CCc3ccccc3C2)cc1 (stereo unspecified)	.	-63.4*	.	.	.
Cc1cc(NC(=O)c2ccccc2)no1	73.0*	-24.0	.	137.9%	50.7*
O=C(CCCOc1ccc(Cl)cc1)N1CCCCCC1	77.4*	2.6	44.9%	66.1%	39.0*
Cc1ccc(F)cc1NC(=O)CN1C(=O)NC2(CCCc3ccccc32)C1=O (stereo unspecified)	.	-17.9	-24.3%	1.1%	.
SMILES	Shiga toxin inh	HCMV inh	Pf growth 48h	Pf growth 96h	Cycloheximide cs
CCN1/C(=C2\OC(=S)N(C)C2=O)Sc2ccccc21	40.0*	87.6	34.4%	20.9%	13.9*
CCc1cccc(C)c1Nc1c(-c2ccc(N3CCOCC3)cc2)nc2ncccn12	.	-2.2	.	.	.
Cc1cc(C)nc(N2CCC(C(=O)NCc3ccccc3)CC2)n1	-1.7	-30.5	22.0%	?	-4.1
CCOc1ccc(S(=O)(=O)N2CCOCC2)cc1NC(=O)CN1C(=O)NC(C)(c2ccc(C)cc2)C1=O (stereo unspecified)	.	-34.1	10.4µM*	?	.
COc1cc(-c2noc(C)c2C(=O)NCCc2c[nH]c3ccccc23)cc(OC)c1OC	-4.4	97.4	?	14.7µM*	-2.2
CC(=O)NNc1nc(-c2ccccc2)cs1	-6.3	-13.8	-23.9%	0.0%	1.2
O=C(NCc1ccccc1)C(c1ccccc1)N(Cc1cccs1)C(=O)c1cnccn1 (stereo unspecified)	18.9	-30.8	-22.3%	0.262µM*	-1.1
CCOc1ccc(NC(=O)c2ccccc2SC)cc1	58.7*	2.4	122.8%	55.2%	50.4*
COc1ccc(C2C(C#N)=C3NC(=O)c4c(sc5c4CCCCC5)N3C3=C2C(=O)CC(C)(C)C3)cc1 (stereo unspecified)	34.1	-4.3	?	?	-4.2
O=C(CSc1ccc2nnc(-c3ccccn3)n2n1)Nc1ccccc1F	8.2	43.3	9.28µM*	-30.5%	7.8
Cc1nnsc1C(=O)NNC(=O)Nc1ccccc1	4.1	-30.2	-7.1%	?	-1.9
Cc1onc(-c2ccccc2)c1C(=O)N1CCN(C/C=C/c2ccccc2)CC1	-15.8	-12.3	.	2.08µM*	-8.1
COc1cccc(-c2cc3c(Nc4cccc(F)c4)nccc3[nH]2)c1	.	22.6	.	.	.
O=C(CSc1nnc(Cc2ccccc2)o1)Nc1cccc(F)c1	-4.4	46.6	29.6%	?	-2.1
O=C(N/N=C/c1c[nH]c2ccccc12)c1sc2ccccc2c1Cl	18.8*	-18.6	54.0%	-27.1%	25.3*
Cc1cc(C)c(C)c(S(=O)(=O)NCc2ccc(C(=O)N3CCOCC3)cc2)c1C	-30.9	-11.3	8.28µM*	42.7%	-1.9
CCNC(=O)N1CCCC(C(=O)c2ccc3cc(OC)ccc3c2)C1 (stereo unspecified)	25.7	42.0	?	?	20.0*
CCn1c(CNc2ccc(C(=O)O)cc2)nc2ccccc21	-2.1	43.9	9.6%	3.3%	-6.8
COc1cc(OC)cc(-c2nc(-c3ccccc3OC)no2)c1	31.2	19.2	27.4%	9.2%	4.5
CCC(=O)NC(Nc1ccccn1)(C(=O)OC)C(F)(F)F (stereo unspecified)	-24.1	17.7	-19.9%	-19.9%	-6.3
CCc1nnc(NC(=O)c2ccc(OC)cc2)s1	93.1*	-34.9	i	-26.4%	28.2*
CCOC(=O)c1ccc(NC(=S)N2CCN(S(C)(=O)=O)CC2)cc1	-2.9	26.0	.	13.2%	-2.2
O=C1/C(=C/c2ccccc2)SC(=S)N1N1C(=O)C2CC2C1=O (stereo unspecified)	-8.1	-17.5	21.9%	5.6%	14.5
FC(F)Oc1ccc(NC(=S)NC2CCCCCCC2)cc1	64.9*	?	?	?	34.4*
CCc1cc2c(SCC(=O)c3cccs3)ncnc2s1	-14.9	32.2	-8.2%	104.1%	15.9*
COc1ccc(Nc2ncc3c(n2)CCN(Cc2sccc2C)C3)c(OC)c1	.	-2.8	.	.	.
